Measured values: the supplement of paper PMC8699584
Values joined by “and” are separate entries in the source; they are usually repeats but may differ in a detail not shown here. Identical values can stand only once. ± gives the standard deviation of the averaged measurements.

tested on: Mv4-11; assay: cell viability relative to DMSO control (bortezomib = 0%); higher = less growth inhibition; conditions: 10 nM; 72 h
Method in brief: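 Using 384-well plates, a set of 679 approved and investigational compounds was tested once at 10 nM against acute myeloid leukemia cells (1000 cells per well in 50 µL) over 72 h, with the whole screen done in duplicate. Viability readout relied on CellTiter-Glo luminescence measured on an EnVision reader. For each plate, linear regression mapped values between positive-control-treated cells at 0% and DMSO-treated cells at 100%.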

Row | Compound | cell viability
1 | O=[N+]([O-])c1ccc(-c2nc(-c3ccc(F)cc3)c(-c3ccncc3)[nH]2)cc1 | 101 ± 5.5%
2 | O=C1NC(=O)/C(=C/c2ccc3c(c2)OCO3)S1 | 112 ± 8%
3 | N#CC[C@H](C1CCCC1)n1cc(-c2ncnc3[nH]ccc23)cn1 | 109 ± 4%
4 | Nc1ncnc2c1c(-c1cccc(OCc3ccccc3)c1)cn2C1CC(CN2CCCC2)C1 (stereo not given) | 96.5 ± 2.5%
5 | CNC(=O)c1cc(Oc2ccc(NC(=O)c3cccc(C(F)(F)F)c3)cc2)ccn1 | 103 ± 4.9%
6 | COc1ccc(S(=O)(=O)N(C(C)=O)c2ccccc2/C=C/c2cc[n+]([O-])cc2)cc1 | 104 ± 27%
7 | CCOc1cc2ncc(C#N)c(Nc3ccc(F)c(Cl)c3)c2cc1NC(=O)/C=C/CN(C)C [Pelitinib (EKB-569)] | 104 ± 3.4%
8 | Cc1ccc(S(=O)(=O)NC(=O)NN2CC3CCCC3C2)cc1 (stereo not given) [Gliclazide] | 113 ± 6.1%
9 | C[C@@H]1CN(C(=O)c2ccc(NC(=O)c3cc(O[C@H](C)c4c(Cl)ccc(F)c4Cl)c(N)nn3)cc2)C[C@H](C)N1 [Ensartinib] | 118 ± 12%
10 | O=c1[nH]c(C2CCCN2)nc2c1oc1ccc(Cl)cc12 (stereo not given) | 107 ± 3.5%
11 | CN1CCN(CCOc2cc(OC3CCOCC3)c3c(Nc4c(Cl)ccc5c4OCO5)ncnc3c2)CC1 [Saracatinib (AZD0530)] | 106 ± 6.2%
12 | CC(=O)CC(c1ccccc1)c1c(O)c2ccccc2oc1=O (stereo not given) [Warfarin sodium] | 114 ± 4.9%
13 | CC(=O)/C(C)=N/O [2,3-Butanedione 2-Monoxime] | 119 ± 7.6%
14 | Cc1cc(Nc2cc(CN3CCOCC3)c3nc(C)c(Cc4ccc(Cl)cc4F)n3n2)n[nH]1 | 113 ± 2%
15 | Cn1c(=O)n(-c2ccc(C(C)(C)C#N)cc2)c2c3cc(-c4cnc5ccccc5c4)ccc3ncc21 | 109 ± 15%
16 | FC(F)c1nc2ccccc2n1-c1nc(N2CCOCC2)nc(N2CCOCC2)n1 | 122 ± 12%
17 | CCNc1nc(Nc2cc(F)c(C(=O)N3CCOCC3)cc2OC)ncc1C(F)(F)F | 102.3 ± 0.71%
18 | O=C1NC(=O)C(c2c[nH]c3ccccc23)=C1c1c[nH]c2ccccc12 [Bisindolylmaleimide IV] | 100 ± 2.6%
19 | O=c1c(-c2ccc(O)cc2)coc2cc(O)cc(O)c12 [Genistein] | 122 ± 24%
20 | Cc1ncc(-c2ccnc(Nc3ccc(S(C)(=O)=O)cc3)n2)n1C(C)C | 122 ± 13%

Row | Compound | cell viability
21 | Cn1cnc2c(NCc3ccccc3)nc(NCCO)nc21 [Olomoucine] | 104.2 ± 1%
22 | CNCc1ccc(-c2cc(-c3nc(-c4ccc(S(=O)(=O)C(C)C)cc4)cnc3N)on2)cc1 | 101 ± 18%
23 | COc1cc2ncnc(Oc3cccc(NC(=O)Nc4cc(C(C)(C)C(F)(F)F)on4)c3)c2cc1OC | 113 ± 17%
24 | C[C@H](Nc1ncnc2nc[nH]c12)c1cc2cccc(Cl)c2c(=O)n1-c1ccccc1 [Duvelisib (IPI-145, INK1197)] | 111 ± 15%
25 | c1ccc2c(-c3cnn4cc(-c5ccc(N6CCNCC6)cc5)cnc34)ccnc2c1 | 112 ± 6.1%
26 | CN1CCN(c2ccc(C(=O)Nc3cc(-c4cccc(NS(=O)(=O)c5ccccc5)c4)[nH]n3)cc2)CC1 | 85.5 ± 9.9%
27 | Cn1cnc(N)c2ncnc1-2 [3-Methyladenine] | 111.9 ± 1.1%
28 | Cc1cc(C(C)Nc2ccccc2)c2nc(N3CCOCC3)cc(=O)n2c1 (stereo not given) | 100 ± 3.8%
29 | COc1ccc(Cl)cc1NC(=O)Nc1cc(C)nc2ccccc12 | 130 ± 17%
30 | CS(=O)(=O)c1ccc(-c2cnc(N)c(C(=O)Nc3ccccc3)n2)cc1 | 93.76 ± 0.24%
31 | CC(C)n1cnc2c(NCc3ccccc3)nc(NCCCO)nc21 [Bohemine] | 103 ± 13%
32 | COc1ccc(CNc2nc(N(CCO)CCO)nc3c2ncn3C(C)C)cc1 | 104 ± 8.2%
33 | C[C@@H](N)[C@H]1CC[C@H](C(=O)Nc2ccncc2)CC1 | 100% and 112%
34 | O=C1Cc2c([nH]c3ccc(Br)cc23)-c2ccccc2N1 [Kenpaullone] | 111 ± 5.9%
35 | CCN(CC)CCNC(=O)c1c(C)[nH]c(/C=C2\C(=O)Nc3ccc(F)cc32)c1C [Sunitinib Malate] | 97.8 ± 4.2%
36 | CN1CCN(CCCNc2ncc(Cl)c(-c3cc4c(C(=O)NC5CC5)cccc4s3)n2)CC1 | 109 ± 13%
37 | CC(C)[C@H](CO)Nc1nc(Nc2cccc(Cl)c2)c2ncn(C(C)C)c2n1 [Purvalanol A] | 106 ± 12%
38 | CC(=O)c1c(C)c2cnc(Nc3ccc(N4CCNCC4)cn3)nc2n(C2CCCC2)c1=O [Palbociclib] | 113 ± 9.9%
39 | CCN1CCN(Cc2ccc(Nc3ncc(F)c(-c4cc(F)c5nc(C)n(C(C)C)c5c4)n3)nc2)CC1 | 102% and 112%
40 | O=C(O)CN1C(=O)c2c(I)c(I)c(I)c(I)c2C1=O | 107 ± 3.2%
